The source of these data is PubChem BioAssay (NCI).

The panel holds about 83,000 compounds, 20% with a hit somewhere; the sample as a whole holds those more often.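 Method: cells in 96-well plates; compound added at one concentration; 48 h incubation; percent growth measured; values under 10 scored active.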 Unmarked numbers belong to inactive results. Calls of active or inactive are those of the source.

Test systems include SR leukemia; RPMI-8226 leukemia; OVCAR-8 ovarian; OVCAR-5 ovarian; OVCAR-4 ovarian; SK-OV-3 ovarian; IGROV1 ovarian; OVCAR-3 ovarian; HS 578T breast; NCI/ADR-RES ovarian; T-47D breast; BT-549 breast; MDA-MB-435 melanoma; SW-620 colon; MCF7 breast; HCT-116 colon; KM12 colon; HCC-2998 colon.
What all share (assay): NCI-60 one-dose screen, 48 h (100 = growth as untreated, 0 = no growth, -100 = all killed)
What all share (details): 10 µM

For `C/C=C\COc1cc(C)c(Cl)cc1Cl`, the growth was 107% in the experiment with SR leukemia; 99.7% with RPMI-8226 leukemia; 99.4% in the experiment with OVCAR-8 ovarian; 108% with OVCAR-5 ovarian; 94.7% in the experiment on OVCAR-4 ovarian; 112% in the experiment with SK-OV-3 ovarian. Further, the growth in the experiment with IGROV1 ovarian is 107%; in the experiment on OVCAR-3 ovarian it was 116%; in the experiment on HS 578T breast it was 121%; in the experiment with NCI/ADR-RES ovarian, 115%; with T-47D breast, 105%; in the experiment with BT-549 breast, 126%. Besides, the growth is 98% in the experiment with MDA-MB-435 melanoma; 96.2% with SW-620 colon; 98.4% in the experiment with MCF7 breast; 110% in the experiment on HCT-116 colon; 109% in the experiment on KM12 colon.
As for `CNCCCNCCCN1C(=O)c2ccc3c4c(ccc(c24)C1=O)C(=O)N(CCCNCc1ccccc1OC)C3=O`, the growth in the experiment on SR leukemia was -0.146% (active); in the experiment with RPMI-8226 leukemia it was -16.2% (active); with OVCAR-8 ovarian it was -31.9% (active); in the experiment on OVCAR-5 ovarian, 5.23% (active); in the experiment with OVCAR-4 ovarian it was -91.5% (active); in the experiment with SK-OV-3 ovarian it was 36.8%. The growth was -40.7% (active) in the experiment on IGROV1 ovarian; -17.6% (active) with OVCAR-3 ovarian; 4.28% (active) in the experiment on HS 578T breast; 63% in the experiment on NCI/ADR-RES ovarian; -30.3% (active) in the experiment with T-47D breast; 78.1% in the experiment with BT-549 breast. The growth in the experiment with MDA-MB-435 melanoma was -58.6% (active); in the experiment with SW-620 colon, -19% (active); in the experiment with MCF7 breast, -51.7% (active); with HCT-116 colon, -8.97% (active); in the experiment on HCC-2998 colon, -9.5% (active); in the experiment with KM12 colon it was -16.9% (active).
Take `N#Cc1c(-c2ccccc2)nc(SCC(=O)N2CCOCC2)[nH]c1=O`: the growth was 90.1% in the experiment on SR leukemia; 99% in the experiment on RPMI-8226 leukemia; 99.3% with OVCAR-8 ovarian; 103% in the experiment on OVCAR-5 ovarian; 104% in the experiment on OVCAR-4 ovarian; 90.7% in the experiment on SK-OV-3 ovarian. The growth is 112% with IGROV1 ovarian; 110% in the experiment with OVCAR-3 ovarian; 108% in the experiment on HS 578T breast; 103% with NCI/ADR-RES ovarian; 93.4% with T-47D breast; 88.2% in the experiment on BT-549 breast. Also, the growth with MDA-MB-435 melanoma was 112%; with SW-620 colon it was 106%; with MCF7 breast, 89.7%; in the experiment with HCT-116 colon, 99.9%; in the experiment with HCC-2998 colon it was 109%; with KM12 colon, 114%.
Turning to `Nc1ccccc1NC(=O)CCCCCCC(=O)Nc1ccc2c(c1)/C(=C/c1ccc[nH]1)C(=O)N2`, the growth in the experiment with SR leukemia was 26.8%; in the experiment on RPMI-8226 leukemia, -17.6% (active); in the experiment on OVCAR-8 ovarian it was 26.2%; in the experiment with OVCAR-5 ovarian it was 67%; in the experiment with OVCAR-4 ovarian, 35.1%; in the experiment with SK-OV-3 ovarian, 38.4%. In addition, the growth in the experiment on IGROV1 ovarian is 49.7%; in the experiment with OVCAR-3 ovarian, 29.3%; with HS 578T breast it was 27.5%; in the experiment with NCI/ADR-RES ovarian it was 93.1%; with T-47D breast, 37.9%; in the experiment on BT-549 breast, 22%. Also, the growth in the experiment on MDA-MB-435 melanoma is 37.8%; with SW-620 colon, 47.4%; with MCF7 breast, 15.9%; with HCT-116 colon it was 17%; with KM12 colon, 13.7%.
As for `O=C(NC1CCN(Cc2ccccc2)CC1)c1cc(-c2ccncc2)nc2ccc(Cl)cc12`, the growth in the experiment on SR leukemia is 8.12% (active); with RPMI-8226 leukemia, 21.9%; with OVCAR-8 ovarian, 18.4%; with OVCAR-5 ovarian it was 75.3%; with OVCAR-4 ovarian, 27.6%; in the experiment with SK-OV-3 ovarian, 53.1%. Further, the growth with IGROV1 ovarian is 32.3%; with OVCAR-3 ovarian, 15.5%; in the experiment on HS 578T breast, 59.9%; in the experiment with NCI/ADR-RES ovarian, 11.2%; in the experiment with T-47D breast, 29.8%; in the experiment with BT-549 breast it was 35.4%. Moreover, the growth is 28% in the experiment with MDA-MB-435 melanoma; 23.5% with SW-620 colon; 17.7% in the experiment with MCF7 breast; 9.97% (active) with HCT-116 colon; 44.4% in the experiment with HCC-2998 colon; 26.1% in the experiment on KM12 colon.
With `C/C(=N/NC(=O)c1sc(=S)n(C)c1N)c1cc2cc(Cl)ccc2o1`, the growth in the experiment with SR leukemia is 98.7%; in the experiment with RPMI-8226 leukemia, 87.3%; with OVCAR-8 ovarian, 14.3%; with OVCAR-5 ovarian, 101%; with OVCAR-4 ovarian, 117%; in the experiment on SK-OV-3 ovarian, 102%. Moreover, the growth was 51.6% in the experiment with IGROV1 ovarian; 110% with OVCAR-3 ovarian; 5.99% (active) with HS 578T breast; 104% in the experiment on NCI/ADR-RES ovarian; 80.4% with T-47D breast; 113% in the experiment on BT-549 breast. The growth was 95.7% in the experiment on MDA-MB-435 melanoma; 44.3% in the experiment with SW-620 colon; 82.7% in the experiment on MCF7 breast; 103% in the experiment on HCT-116 colon; 88.2% in the experiment with KM12 colon.
As for `COc1cc(N=C2C(=O)N(Cc3ccccc3)c3ccccc32)cc(OC)c1OC`, the growth is 74.5% with SR leukemia; 38.4% in the experiment with RPMI-8226 leukemia; 96.6% with OVCAR-8 ovarian; 95% in the experiment with OVCAR-5 ovarian; 98.8% in the experiment with OVCAR-4 ovarian; 101% with SK-OV-3 ovarian. Further, the growth in the experiment on IGROV1 ovarian was 86%; in the experiment with OVCAR-3 ovarian, 84.4%; in the experiment with HS 578T breast, 82.9%; with NCI/ADR-RES ovarian, 94.6%; in the experiment with T-47D breast it was 83.9%; in the experiment on BT-549 breast it was 106%. Further, the growth is 98.5% in the experiment with MDA-MB-435 melanoma; 103% in the experiment on SW-620 colon; 93.8% with MCF7 breast; 99.8% in the experiment with HCT-116 colon; 96.1% in the experiment with KM12 colon.
As to `Nc1nc(SCC#CCCl)c2[nH]cnc2n1`, the growth in the experiment on SR leukemia is 29.9%; with RPMI-8226 leukemia, 36.2%; with OVCAR-8 ovarian, 71.2%; in the experiment with OVCAR-5 ovarian it was 90.8%; with OVCAR-4 ovarian, 43.1%; with SK-OV-3 ovarian, 49.6%. Further, the growth in the experiment on IGROV1 ovarian is 25.4%; with OVCAR-3 ovarian it was 54.5%; in the experiment on HS 578T breast, 73.6%; in the experiment with NCI/ADR-RES ovarian it was 67%; in the experiment on T-47D breast, 37.2%; in the experiment with BT-549 breast it was 44.8%. Besides, the growth in the experiment with MDA-MB-435 melanoma was 46.7%; in the experiment with SW-620 colon, 40.8%; in the experiment on MCF7 breast, 34.6%; in the experiment with HCT-116 colon, 39%; in the experiment with HCC-2998 colon, 100%; with KM12 colon it was 60.6%.
